Mtb FBA inh: inhibits M. tuberculosis FBA enzyme | P9WQA3 | purified M. tuberculosis FBA, fluorescence read-out | inhibition, % at 1 µM | 360,000 compounds, 2.3% hits | AID 588726;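 note: 0% = vehicle and 100% = reference inhibitor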
Mtb bLac sens: beta-lactam sensitization of Mtb H37Rv. M. tuberculosis H37Rv growth with meropenem, percent inhibition. inhibition, % at 25 µM. 330,000 compounds, 0.27% hits; call rule not given here;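 note: growth measured after seven days incubation then overnight dye step; 0% = bacteria only wells and 100% = bacteria with antibiotic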
FadD28 FP inh: inhibitors of Mycobacterium tuberculosis FadD28 bisubstrate binding | FadD28 bisubstrate probe binding, fluorescence polarization | inhibition, % at 12.5 µM | 360,000 compounds, 0.22% hits; in the data active = inhibition above about 8.5%, passing the limit was not always enough
Rv3671c inh: inhibitors of M. tuberculosis serine protease Rv3671c; P9WHR9; inhibition, % at 5.96 µM; 320,000 compounds, 0.048% hits; in the data active = inhibition above about 38%;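 note: extracellular domain of Rv3671c used as enzyme; 0% = enzyme with DMSO and 100% = no enzyme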
Target sequence (P9WHR9 whole entry, looked up, the tested form may be a part): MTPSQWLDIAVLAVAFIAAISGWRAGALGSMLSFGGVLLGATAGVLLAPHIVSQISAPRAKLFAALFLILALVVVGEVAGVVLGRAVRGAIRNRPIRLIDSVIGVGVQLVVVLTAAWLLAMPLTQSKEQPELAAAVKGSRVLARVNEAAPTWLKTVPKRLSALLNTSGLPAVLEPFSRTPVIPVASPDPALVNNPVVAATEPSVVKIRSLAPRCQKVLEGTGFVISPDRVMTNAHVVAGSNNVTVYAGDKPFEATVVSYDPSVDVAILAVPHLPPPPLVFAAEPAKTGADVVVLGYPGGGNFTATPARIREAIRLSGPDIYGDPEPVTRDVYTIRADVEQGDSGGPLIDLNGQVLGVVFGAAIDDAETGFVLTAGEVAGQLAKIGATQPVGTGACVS
Mtb UGM inh: blocks M. tuberculosis UGM enzyme. P9WIQ1. 320,000 compounds, 0.06% hits. AID 504406. inhibition, % at 10 µM. purified UGM, fluorescence polarization probe displacement; in the data active = inhibition above about 10%, passing the limit was not always enough
GDH-TPI counter-1: counter-screen for M. tuberculosis FBA inhibitors: GDH-TPI coupled enzymes | GDH-TPI coupled enzyme counterscreen, NADH absorbance | inhibition, % at 4.8 µM | 360,000 compounds, 1.2% hits; in the data active = inhibition above about 30%;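 note: 0% = DMSO wells and 100% = wells lacking the enzyme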
Mtb FBA inh conf: confirmation of M. tuberculosis fructose-bisphosphate aldolase inhibitors | shares compounds with Mtb FBA inh | purified M. tuberculosis FBA, fluorescence read-out | inhibition, % at 1 µM | 5,600 compounds, 78% hits;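 note: 0% = vehicle wells and 100% = reference inhibitor wells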
GDH-TPI counter-2: counter-screen for M. tuberculosis FBA inhibitors: GDH-TPI coupled enzyme inhibition; shares compounds with Mtb FBA inh; GDH-TPI coupled enzyme counterscreen, fluorescence; inhibition, % at 1 µM; 5,600 compounds, 81% hits; in the data active = inhibition above about 10%
The depositor's hits bear a star; ! = repeats disagree. Only some compounds are listed: those with a hit (about 3.7% of all), similar ones and a draw of the others. Cut-off read from the data, not from the text of the source, unless noted: active = inhibition above about 27%; inactive = the rest.

Results for O=C(NCc1ccccn1)c1cc(-c2ccc(Br)cc2)nc2ccccc12 ?
Mtb FBA inh: 4.6; Mtb bLac sens: 5.8; FadD28 FP inh: -1.9; Rv3671c inh: -16.9; Mtb UGM inh: -1.9; GDH-TPI counter-1: 9.3

How did CCCC(=O)Nc1cc(-c2nc3ncccc3o2)ccc1C do in these assays?
Mtb FBA inh: 60.4*; Mtb bLac sens: -2.7; FadD28 FP inh: 0.7; Rv3671c inh: -0.1; Mtb UGM inh: 2.2; GDH-TPI counter-1: 11.5; Mtb FBA inh conf: 98.6*; GDH-TPI counter-2: 64.9*

What do the screens show for `O=C(COc1ccc(Cl)cc1)OCc1ccc(Cl)cc1`?
Mtb FBA inh: -2.5; FadD28 FP inh: -3.7; GDH-TPI counter-1: 4.3

How did CCN1c2ccccc2-c2nc3ccccc3n2C1c1cccnc1 (stereo unspecified) do in these assays?
Mtb FBA inh: 68.1*; Mtb bLac sens: -6.3; FadD28 FP inh: -1.9; Rv3671c inh: -4.9; Mtb UGM inh: -2.3; GDH-TPI counter-1: 9.8; Mtb FBA inh conf: 96.5*; GDH-TPI counter-2: 83.7*

How did N#Cc1ccc(-c2ccc3c(c2)OCO3)nc1SCC(=O)OCc1ccccc1 do in these assays?
Mtb FBA inh: 60.3*; Mtb bLac sens: -5.6; FadD28 FP inh: -1.4; Rv3671c inh: -24.4; Mtb UGM inh: 1.5; GDH-TPI counter-1: 4.6; Mtb FBA inh conf: 67.0*; GDH-TPI counter-2: 43.7*

How did C[C@H]1CN([C@@H](C)CO)C(=O)CCCn2nncc2CO[C@@H]1CN(C)Cc1ccncc1 do in these assays?
Mtb FBA inh: -0.9; FadD28 FP inh: -2.2; GDH-TPI counter-1: -7.2

How did Cc1ccc(C(=O)OCC(=O)Nc2ccccc2Cl)c(O)c1 do in these assays?
Mtb FBA inh: 7.6; Mtb bLac sens: -5.9; FadD28 FP inh: -1.4; Rv3671c inh: 5.6; Mtb UGM inh: -3.9; GDH-TPI counter-1: 6.5

Results for Cc1cc(C)n2ncc(C(=O)NCc3cccnc3)c2n1 ?
Mtb FBA inh: 42.2*; Mtb bLac sens: -3.1; FadD28 FP inh: -1.6; Rv3671c inh: -8.7; Mtb UGM inh: -0.8; GDH-TPI counter-1: -0.8; Mtb FBA inh conf: 42.8*; GDH-TPI counter-2: 42.5*

Results for O=C1CCCC2=C1C(c1ccc(O)c(O)c1)Nc1ccc3ccccc3c12 (stereo unspecified) ?
Mtb FBA inh: 1.9; Mtb bLac sens: 8.8; FadD28 FP inh: -0.5; Rv3671c inh: 10.9; Mtb UGM inh: -2.9; GDH-TPI counter-1: 14.5

How did COc1ccc(C)cc1S(=O)(=O)N1CCCC(N2CCN(c3ccccc3)CC2)C1 (stereo unspecified) do in these assays?
Mtb FBA inh: -2.5; FadD28 FP inh: -3.1; GDH-TPI counter-1: -0.9

Results for CC1(C)Cc2c(c(-c3ccco3)nc3sc4c(NCCCO)ncnc4c23)CO1 ?
Mtb FBA inh: 36.6*; Mtb bLac sens: 2.4; FadD28 FP inh: -13.6; Rv3671c inh: -9.0; Mtb UGM inh: 4.5; GDH-TPI counter-1: 48.1*; Mtb FBA inh conf: 43.3*; GDH-TPI counter-2: 24.1*

Results for CC(=O)c1ccc(S(=O)(=O)N2CCCC(N(C)CCc3ccccn3)C2)cc1 (stereo unspecified) ?
Mtb FBA inh: 75.7*; Mtb bLac sens: -6.5; FadD28 FP inh: 0.6; Rv3671c inh: 3.5; Mtb UGM inh: -0.8; GDH-TPI counter-1: -0.9; Mtb FBA inh conf: -2.5; GDH-TPI counter-2: -5.1

How did c1csc(Cn2c(-c3cccs3)nc3ccccc32)c1 do in these assays?
Mtb FBA inh: 63.2*; Mtb bLac sens: 5.5; FadD28 FP inh: -16.7; Rv3671c inh: 5.0; Mtb UGM inh: 1.5; GDH-TPI counter-1: 34.1*; Mtb FBA inh conf: 25.5; GDH-TPI counter-2: 27.7*

What do the screens show for `O=S(=O)(O)c1cc(O)c2ccc(Nc3ccccc3)cc2c1`?
Mtb FBA inh: 35.0*; FadD28 FP inh: 24.1*; GDH-TPI counter-1: 7.7; Mtb FBA inh conf: 3.9; GDH-TPI counter-2: -1.0

How did COc1ccc([C@H]2C[C@@H](n3cc(COC(=O)c4ccccc4)nn3)[C@H](O)CN2C(=O)C2CCCCC2)cc1 do in these assays?
Mtb FBA inh: 3.8; FadD28 FP inh: -1.7; GDH-TPI counter-1: 9.0

What do the screens show for `CCOC(=O)C(=O)Cc1cccnn1`?
Mtb FBA inh: 6.3; FadD28 FP inh: 1.5; GDH-TPI counter-1: 6.1

What do the screens show for `O=C(C1CCN(c2ccc(N3CCOCC3)nn2)CC1)N1CCN(c2ccc(F)cc2)CC1`?
Mtb FBA inh: 33.5*; Mtb bLac sens: -2.8; FadD28 FP inh: -0.2; Rv3671c inh: 2.9; Mtb UGM inh: -2.9; GDH-TPI counter-1: 9.8; Mtb FBA inh conf: 39.1*; GDH-TPI counter-2: 31.8*

How did Cc1ccc2nc(-c3ccc(C#N)cc3)c(Cc3cccc(Cl)c3)n2c1 do in these assays?
Mtb FBA inh: 40.9*; FadD28 FP inh: -4.0; Mtb FBA inh conf: 35.2*; GDH-TPI counter-2: 34.7*

What do the screens show for `CC(C)c1ccc(NC2CCCN(C(=O)c3ccc(N4CCOCC4)cc3)C2)cc1` (stereo unspecified)?
Mtb FBA inh: -1.6; Mtb bLac sens: 7.8; FadD28 FP inh: -1.0; Rv3671c inh: -0.9; Mtb UGM inh: 1.0; GDH-TPI counter-1: -4.9

Results for CC(=O)NC(=O)c1ccc(-c2ccc(Cl)cc2)o1 ?
Mtb FBA inh: 78.0*; Mtb bLac sens: 95.9; FadD28 FP inh: -1.5; Rv3671c inh: -10.7; Mtb UGM inh: 0.2; GDH-TPI counter-1: 20.8; Mtb FBA inh conf: 46.1*; GDH-TPI counter-2: 56.0*

How did Cc1nc(-c2cccc(S(=O)(=O)N3CCC(C)CC3)c2)cs1 do in these assays?
Mtb FBA inh: 41.5*; Mtb bLac sens: -15.0; FadD28 FP inh: -3.0; Rv3671c inh: -0.6; Mtb UGM inh: 1.6; GDH-TPI counter-1: 0.5; Mtb FBA inh conf: active; GDH-TPI counter-2: active

How did CCOc1[nH]n(-c2ccccc2)c(=O)c1C=NCC(=O)OC do in these assays?
Mtb FBA inh: 0.4; Mtb bLac sens: 2.6; FadD28 FP inh: -1.2; Rv3671c inh: -3.3; Mtb UGM inh: 3.9; GDH-TPI counter-1: 0.8

Results for COc1cc(SC)ccc1C(=O)NNC(=O)c1cc(C)oc1C ?
Mtb FBA inh: -0.8; Mtb bLac sens: -5.2; FadD28 FP inh: -2.0; Rv3671c inh: -8.0; Mtb UGM inh: 1.4; GDH-TPI counter-1: 0.0

High-throughput results deposited in PubChem BioAssay by several laboratories.
